Only some compounds are listed: those with a hit (about 2.2% of all), similar ones and a draw of the others.
MEKK3 PB1 HTS: modulators of MEKK3-MEK5 PB1 binding, primary screen, biochemical, wildtype MEKK3, multiplex bead flow cytometry, Alexa488-MEK5; 290,000 compounds, 1.4% hits; AID 1529, 2009; bead-based flow cytometry, Alexa488-MEK5 binding to MEKK3; actives lie on both sides; 0 = blocked by unlabeled MEK5, 100 = vehicle; Mitogen-activated protein kinase kinase kinase 3 (Homo sapiens), Q99759; binding response (% of control), % at 10 µM;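 active = binding response more than 3 SD above or below the average of its plate-row segment, actives on both sides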;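 note: Alexa488 bead fluorescence after subtracting the streptavidin-only scavenger bead signal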
Target sequence (Q99759 whole entry, looked up): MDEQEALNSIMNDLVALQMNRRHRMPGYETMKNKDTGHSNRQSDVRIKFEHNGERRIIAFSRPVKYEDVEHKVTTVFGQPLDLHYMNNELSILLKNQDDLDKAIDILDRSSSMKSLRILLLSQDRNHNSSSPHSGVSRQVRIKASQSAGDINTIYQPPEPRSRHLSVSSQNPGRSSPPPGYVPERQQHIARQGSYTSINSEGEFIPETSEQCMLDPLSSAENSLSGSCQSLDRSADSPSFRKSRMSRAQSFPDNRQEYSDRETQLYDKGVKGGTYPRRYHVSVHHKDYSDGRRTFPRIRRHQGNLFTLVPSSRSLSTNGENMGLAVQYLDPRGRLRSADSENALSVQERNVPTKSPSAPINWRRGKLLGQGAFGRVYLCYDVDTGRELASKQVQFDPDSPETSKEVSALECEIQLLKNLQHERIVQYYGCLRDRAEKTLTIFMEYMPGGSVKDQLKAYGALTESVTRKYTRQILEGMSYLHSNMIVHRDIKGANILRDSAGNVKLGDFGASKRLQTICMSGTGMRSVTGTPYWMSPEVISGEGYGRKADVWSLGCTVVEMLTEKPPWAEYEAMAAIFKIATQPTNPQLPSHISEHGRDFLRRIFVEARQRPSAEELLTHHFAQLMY
MEKK2 mut-MEK5: MEK5 binding signal on mutant MEKK2 PB1, primary screen, biochemical, multiplex bead flow cytometry, Alexa488-MEK5 | Alexa488-MEK5 binding to MEKK2 mutant | percent response, % at 10 µM | 290,000 compounds, 0.35% hits; in the data active = percent response above about 24%, passing the limit was not always enough
MEKK2wt PB1 HTS: modulators of MEK5 binding to wildtype MEKK2, primary screen, biochemical, multiplex bead flow cytometry, Alexa488-MEK5. binding response (% of control), % at 10 µM. 290,000 compounds, 1.1% hits. Alexa488-MEK5 binding to MEKK2 WT; actives lie on both sides. Mitogen-activated protein kinase kinase kinase 2 (Homo sapiens), Q9Y2U5; in the data active = binding response below about 67% or above about 130%
VLA-4 inh: inhibition in human VLA-4 binding assay, primary screen, VLA-4 allosteric modulator project, MLPCN library, flow cytometry, VLA-4 expressing cells; inhibition, % (about 7 µM as worked out from the volumes in the protocol); AID 2557, 2010; 330,000 compounds, 0.2% hits; ligand binding flow cytometry; in the data active = inhibition above about 50%
MEKK2wt confirm: modulators of MEK5 binding to wildtype MEKK2, confirmation, biochemical, single concentration, multiplex bead flow cytometry | Alexa488-MEK5 binding to MEKK2 WT; actives lie on both sides | shares compounds with MEKK3 PB1 HTS | AID 1892, 2009 | 5,900 compounds, 2.4% hits | binding response (% of control), % at 10 µM; in the data active = binding response below about 16% or above about 210%; inactive = in between
MEKK2mut-MEK5: mutant MEKK2 PB1-MEK5 binding signal retest – biochemical, single concentration, multiplex bead flow cytometry, confirmation; shares compounds with MEKK3 PB1 HTS; Alexa488-MEK5 binding to MEKK2 mutant; percent response, % at 10 µM; 5,900 compounds, 2% hits; AID 1893, 2009; in the data active = percent response mostly above about 71%, no sharp cut-off; inactive = mostly below about 38%;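 note: higher means compound restores mutant binding toward wildtype level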
MEKK3-MEK5 inh: MEKK3 wild-type PB1 binding to MEK5, inhibitors, confirmation, biochemical, bead multiplex flow cytometry, single concentration, wildtype | Alexa488-MEK5 binding to MEKK3; active compounds read low | 5,900 compounds, 1.8% hits | binding response (% of control), % at 10 µM | shares compounds with MEKK3 PB1 HTS;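 active = binding response below 72% of control, or above a set upper limit, though filed actives all read lower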;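 note: lower values mean stronger disruption of MEK5 binding to MEKK3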
A number is an active result; 0 = inactive; - = not tested or not shown; [ ] = remark or other dose.

SMILES | MEKK3 PB1 HTS | MEKK2 mut-MEK5 | MEKK2wt PB1 HTS | VLA-4 inh | MEKK2wt confirm | MEKK2mut-MEK5 | MEKK3-MEK5 inh
CCC(C)(C)NC(=O)c1cc([N+](=O)[O-])ccc1N1CCOCC1 | 157 | 0 | 0 | 0 | 0 | 0 | 0
COc1ccc(/C(=C/c2ccc(OC(F)F)c(OC)c2)C(=O)O)cc1OC | 128 | 0 | 0 | 0 | 0 | 0 | 0
CCOC(=O)C(NC(=O)Nc1ccc(Cl)cn1)(Oc1ccccc1)C(F)(F)F (centres undefined) | 153.0 | 0 | 0 | 0 | 0 | 0 | 0
CC(CCc1ccccc1)NC(=O)c1ccc2nc(N3CCOCC3)sc2c1 (centres undefined) | 0 | 0 | 0 | 0 | - | - | -
O=S(=O)(c1ccc2c(c1)OCCO2)N1CCN(c2cccc(Cl)c2)CC1 | 81[inhibitor] | 0 | 0 | 0 | 0 | 0 | 0
Cc1ccc(S(=O)(=O)Nc2c(NC3CCCCC3)c3ccccc3oc2=O)c(C)c1 | 0 | 0 | 0 | 0 | - | - | -
Cc1ccc(NC(=O)C2CCCN2c2nn3c(=O)cc(C)nc3s2)cc1 (centres undefined) | 0 | 0 | 0 | 0 | - | - | -
CCOC(=O)c1c(C)n(CC)c2ccc(OC(=O)c3ccc([N+](=O)[O-])cc3)cc12 | 0 | 0 | 0 | 0 | - | - | -
Cc1ccc(/C=N/Nc2cc(C)nc(NCc3ccccc3)n2)cc1 | 0 | 63 | 199 | 0 | 0 | 0 | 0
CC(C)CCN1CCN(Cc2nc3c(s2)CCCC3)CC1CCO (centres undefined) | 0 | 0 | 0 | 0 | - | - | -
COc1ccc(NC(=O)C(Sc2nnc(-c3ccncc3)n2-c2ccccc2C)c2ccccc2)cc1Cl (centres undefined) | 0 | 0 | 0 | 0 | - | - | -
Cc1nn(CC2CC2)c(=O)n1-c1ccc(F)cc1 | 129 | 0 | 0 | 0 | 0 | 0 | 0
CCN(CC)CCN(C(=O)c1ccc2ccccc2c1)c1nc2ccc(OC)cc2s1 | 0 | 0 | 0 | 0 | - | - | -
C/C(N)=C(/C#N)C(=O)COC(=O)CNC(=O)c1ccc(Cl)cc1Cl | 0 | 0 | 0 | 0 | - | - | -
CCN(C(=O)c1ccco1)c1nnc(-c2ccc(OC)cc2)s1 | 66[inhibitor] | 0 | 0 | 0 | 0 | 0 | 0
S=C1NCCOCCNC(=S)NCCOCCOCCN1 | 0 | 0 | 0 | 0 | - | - | -
O=C(NCCCN1CCCC1)c1ccc(CS(=O)(=O)c2c(Cl)cccc2Cl)o1 | 0 | 0 | 0 | 0 | - | - | -
COc1cccc(CC2(CO)CCCN(Cc3[nH]c4ccc(C)cc4c3C)C2)c1 (centres undefined) | 0 | 0 | 157 | 0 | 0 | 0 | 0
CCCc1cc2c(=O)c(-c3ccccn3)c(C)oc2cc1O | 75[inhibitor] | 0 | 0 | 0 | 0 | 0 | 0
O=[N+]([O-])c1ccc(O)c(C=Nc2ccc3nc(-c4ccccc4)[nH]c3c2)c1 | 0 | 0 | 0 | 0 | - | - | -
O=C(/C=C/c1ccc(Cl)cc1)Nn1c(-c2cccs2)nc2ccccc2c1=O | 131.0 | 0 | 0 | 0 | 0 | 0 | 0
COc1ccc(/C=C2\Oc3cc(OCC(=O)N4CC(O)C[C@H]4C(=O)O)ccc3C2=O)cc1OC (some centres undefined) | 0 | 0 | 0 | 0 | - | - | -
O=C(CSCc1ccccc1Cl)Nc1c[nH]c(=O)[nH]c1=O | 0 | 0 | 0 | 0 | - | - | -
COc1ccccc1-c1nnc(SCC(=O)O)n1-c1ccccc1 | 135 | 0 | 0 | 0 | 0 | 0 | 0
Cc1ccc(C)[n+](CC(=O)N2CCCCC2)c1 | 0 | 0 | 0 | - | - | - | -
CCn1ncc(CN2CCCC(C(=O)Nc3cccc(-c4cc5ccccc5[nH]4)c3)C2)c1C (centres undefined) | 0 | 24 | 161 | 0 | 0 | 0 | 0
O=C(Nc1ccc(OC(F)F)c(Cl)c1)c1cccc(OC(F)F)c1 | 0 | 0 | 151 | 0 | 0 | 0 | 0
O=C(Nc1cccc2ccccc12)OCc1cncs1 | 0 | 0 | 0 | 0 | - | - | -
O=C(Nc1ccc(S(=O)(=O)NCc2ccco2)cc1)C1CCCCC1 | 0 | 0 | 0 | 0 | - | - | -
CCCCCCCCCCCCN1C/C(=C\C(=O)OCC)c2cc(C(F)(F)F)ccc2S1(=O)=O | 0 | 51 | 67 | 0 | 0 | 0 | 0

Screens: PubChem, NMMLSC
